# Experiments:
# Assay in all cases: DAPPL (digital affinity profiling via proximity ligation, sequencing); 10 mM Tris-HCl pH 7.5, 50 mM NaCl, 1 mM DTT, 4% glycerol, room temperature, 30 min; GST-TFs on glutathione beads, 16-mer random dsDNA library, 0.1% formaldehyde crosslink after washing; high values mean tight binding
# FLI1 = molecular target: T1, FLI1 (Homo sapiens, UniProt Q01543 1-452); conditions: protein: recombinant; tags: N-terminal GST; dsDNA, one strand shown
# T1 sequence: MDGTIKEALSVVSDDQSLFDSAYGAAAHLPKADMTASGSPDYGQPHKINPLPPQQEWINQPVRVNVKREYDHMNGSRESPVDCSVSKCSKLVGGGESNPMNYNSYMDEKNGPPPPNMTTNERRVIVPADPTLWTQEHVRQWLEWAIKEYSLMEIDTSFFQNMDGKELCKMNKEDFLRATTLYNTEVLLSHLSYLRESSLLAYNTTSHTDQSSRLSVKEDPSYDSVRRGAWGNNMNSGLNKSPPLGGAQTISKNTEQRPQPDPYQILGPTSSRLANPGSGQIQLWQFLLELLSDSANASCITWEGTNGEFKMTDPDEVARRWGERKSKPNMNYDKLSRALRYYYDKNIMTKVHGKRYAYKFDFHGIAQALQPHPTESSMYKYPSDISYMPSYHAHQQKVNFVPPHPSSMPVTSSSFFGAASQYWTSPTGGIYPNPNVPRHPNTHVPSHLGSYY
# In short: (§1)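 Pools of DNA-barcoded human transcription factors, expressed in yeast as GST fusions on glutathione beads and combined with a tag-only sample, were incubated with 200 nmole of a 16-mer random double-stranded DNA library. Incubation took 30 min at room temperature in Tris/NaCl/DTT/glycerol buffer and was followed by washing, 0.1% formaldehyde crosslinking, proximity ligation (BsaI/T4 ligase, 1 h, 37 °C), PCR amplification and sequencing on an Illumina NextSeq500. Binding signal is the ratio of a hexamer's read frequency for a factor to its frequency for the tag-only sample.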
# ELK1 = molecular target: T2, ELK1 (Homo sapiens, UniProt P19419 1-428); conditions: protein: recombinant; tags: N-terminal GST; dsDNA, one strand shown
# T2 sequence: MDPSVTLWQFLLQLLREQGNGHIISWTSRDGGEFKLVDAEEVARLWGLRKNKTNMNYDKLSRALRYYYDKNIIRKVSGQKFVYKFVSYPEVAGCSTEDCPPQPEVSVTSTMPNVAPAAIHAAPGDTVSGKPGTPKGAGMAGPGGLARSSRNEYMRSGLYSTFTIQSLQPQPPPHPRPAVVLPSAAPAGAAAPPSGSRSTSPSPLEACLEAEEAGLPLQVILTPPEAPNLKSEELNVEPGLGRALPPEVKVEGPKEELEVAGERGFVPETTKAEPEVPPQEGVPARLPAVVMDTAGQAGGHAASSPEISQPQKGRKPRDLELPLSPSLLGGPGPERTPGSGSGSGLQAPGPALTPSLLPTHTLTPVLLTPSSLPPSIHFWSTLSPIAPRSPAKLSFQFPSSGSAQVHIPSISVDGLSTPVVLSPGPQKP
# In short: as §1
# GABPA = molecular target: T3, GABPA (Homo sapiens, UniProt Q06546 1-454); conditions: protein: recombinant; tags: N-terminal GST; dsDNA, one strand shown
# T3 sequence: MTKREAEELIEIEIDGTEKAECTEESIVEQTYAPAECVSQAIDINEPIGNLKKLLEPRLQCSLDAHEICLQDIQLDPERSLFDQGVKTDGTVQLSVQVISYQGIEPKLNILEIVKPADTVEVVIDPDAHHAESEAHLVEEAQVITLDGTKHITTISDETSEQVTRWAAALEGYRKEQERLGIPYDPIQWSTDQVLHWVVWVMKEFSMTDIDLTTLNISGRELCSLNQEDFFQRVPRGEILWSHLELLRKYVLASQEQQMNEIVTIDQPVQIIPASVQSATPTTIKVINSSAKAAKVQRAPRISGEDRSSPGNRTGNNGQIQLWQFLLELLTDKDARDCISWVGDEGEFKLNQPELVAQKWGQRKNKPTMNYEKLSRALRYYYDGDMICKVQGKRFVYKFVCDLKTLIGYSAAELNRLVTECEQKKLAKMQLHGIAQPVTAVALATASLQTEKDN
# In short: as §1
# ERG = molecular target: T4, ERG (Homo sapiens, UniProt P11308 1-479); conditions: protein: recombinant; tags: N-terminal GST; dsDNA, one strand shown
# T4 sequence: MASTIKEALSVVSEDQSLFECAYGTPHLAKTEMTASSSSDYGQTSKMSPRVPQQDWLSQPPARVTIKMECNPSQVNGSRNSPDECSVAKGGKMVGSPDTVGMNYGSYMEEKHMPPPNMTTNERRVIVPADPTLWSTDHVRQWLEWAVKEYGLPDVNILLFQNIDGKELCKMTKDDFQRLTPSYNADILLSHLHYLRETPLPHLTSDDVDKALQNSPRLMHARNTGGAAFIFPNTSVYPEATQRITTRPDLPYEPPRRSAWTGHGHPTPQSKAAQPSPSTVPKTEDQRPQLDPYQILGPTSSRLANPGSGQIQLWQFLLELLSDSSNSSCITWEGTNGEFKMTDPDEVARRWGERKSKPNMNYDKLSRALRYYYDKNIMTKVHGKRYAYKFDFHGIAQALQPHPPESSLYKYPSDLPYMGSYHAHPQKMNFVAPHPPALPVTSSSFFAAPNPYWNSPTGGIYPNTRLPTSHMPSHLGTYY
# In short: as §1
# ELF1 = ELF1 (Homo sapiens, UniProt P32519 1-619); conditions: protein: recombinant; tags: N-terminal GST; dsDNA, one strand shown
# Chain of ELF1 (P32519 whole entry): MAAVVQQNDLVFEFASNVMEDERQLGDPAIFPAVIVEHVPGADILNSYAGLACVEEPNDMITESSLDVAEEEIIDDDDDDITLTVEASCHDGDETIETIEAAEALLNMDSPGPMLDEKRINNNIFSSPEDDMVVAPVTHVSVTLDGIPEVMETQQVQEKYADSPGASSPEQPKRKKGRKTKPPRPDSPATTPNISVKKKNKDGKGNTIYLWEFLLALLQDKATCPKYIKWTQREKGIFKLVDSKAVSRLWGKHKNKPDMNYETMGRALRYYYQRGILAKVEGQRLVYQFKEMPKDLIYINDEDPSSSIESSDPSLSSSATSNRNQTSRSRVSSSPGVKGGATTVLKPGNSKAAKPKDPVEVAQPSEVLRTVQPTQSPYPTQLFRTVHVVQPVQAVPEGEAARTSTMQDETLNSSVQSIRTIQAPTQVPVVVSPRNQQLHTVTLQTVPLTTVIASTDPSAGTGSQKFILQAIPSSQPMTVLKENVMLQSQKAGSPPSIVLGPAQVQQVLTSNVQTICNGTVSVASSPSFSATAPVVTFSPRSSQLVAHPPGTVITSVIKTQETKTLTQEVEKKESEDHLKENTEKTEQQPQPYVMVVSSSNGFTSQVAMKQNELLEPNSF
# In short: as §1
# EHF = molecular target: T5, EHF (Homo sapiens, UniProt Q9NZC4 1-300); conditions: protein: recombinant; tags: N-terminal GST; dsDNA, one strand shown
# T5 sequence: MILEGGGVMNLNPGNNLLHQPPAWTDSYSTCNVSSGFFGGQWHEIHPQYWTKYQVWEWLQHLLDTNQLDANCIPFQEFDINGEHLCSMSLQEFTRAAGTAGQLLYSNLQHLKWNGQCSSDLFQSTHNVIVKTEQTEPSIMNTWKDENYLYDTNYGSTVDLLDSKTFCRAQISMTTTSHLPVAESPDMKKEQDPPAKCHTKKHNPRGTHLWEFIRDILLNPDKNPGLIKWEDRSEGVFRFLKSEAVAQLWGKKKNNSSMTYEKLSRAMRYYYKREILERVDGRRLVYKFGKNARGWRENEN
# In short: as §1
# SPI1 = SPI1 (Homo sapiens, UniProt P17947 1-270); conditions: protein: recombinant; tags: N-terminal GST; dsDNA, one strand shown
# In short: as §1
# SPIB = SPIB (Homo sapiens, UniProt Q01892 1-262); conditions: protein: recombinant; tags: N-terminal GST; dsDNA, one strand shown
# Chain of SPIB (Q01892 whole entry): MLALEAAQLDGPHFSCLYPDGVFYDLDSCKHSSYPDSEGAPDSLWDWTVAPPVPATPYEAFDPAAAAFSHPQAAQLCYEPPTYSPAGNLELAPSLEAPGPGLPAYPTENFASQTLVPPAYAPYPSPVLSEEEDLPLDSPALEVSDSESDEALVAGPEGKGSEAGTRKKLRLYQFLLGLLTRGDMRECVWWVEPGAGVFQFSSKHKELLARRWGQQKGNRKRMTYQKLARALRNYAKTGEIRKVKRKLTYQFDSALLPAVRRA
# In short: as §1
# ELK3 = molecular target: T6, ELK3 (Homo sapiens, UniProt P41970 1-407); conditions: protein: recombinant; tags: N-terminal GST; dsDNA, one strand shown
# T6 sequence: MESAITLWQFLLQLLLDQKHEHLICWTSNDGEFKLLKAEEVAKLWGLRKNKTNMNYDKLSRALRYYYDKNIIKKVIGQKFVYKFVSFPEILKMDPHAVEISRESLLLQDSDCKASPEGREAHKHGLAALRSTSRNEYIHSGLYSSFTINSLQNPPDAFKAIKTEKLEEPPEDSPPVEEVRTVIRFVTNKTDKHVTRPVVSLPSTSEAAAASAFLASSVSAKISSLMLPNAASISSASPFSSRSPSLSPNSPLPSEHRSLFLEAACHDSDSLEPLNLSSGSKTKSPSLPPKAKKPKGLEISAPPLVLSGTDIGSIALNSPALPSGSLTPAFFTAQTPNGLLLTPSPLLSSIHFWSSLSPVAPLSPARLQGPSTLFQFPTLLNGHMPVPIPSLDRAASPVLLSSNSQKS
# In short: as §1
# FEV = molecular target: T7, FEV (Homo sapiens, UniProt Q99581 1-238); conditions: protein: recombinant; tags: N-terminal GST; dsDNA, one strand shown
# T7 sequence: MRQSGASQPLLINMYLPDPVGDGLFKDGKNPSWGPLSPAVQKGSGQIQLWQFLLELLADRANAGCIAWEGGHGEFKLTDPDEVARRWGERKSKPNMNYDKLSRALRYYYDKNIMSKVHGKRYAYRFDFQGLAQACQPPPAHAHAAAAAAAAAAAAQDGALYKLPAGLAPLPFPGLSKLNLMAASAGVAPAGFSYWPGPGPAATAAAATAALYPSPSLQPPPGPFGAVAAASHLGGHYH
# In short: as §1
# ETV5 = ETV5 (Homo sapiens, UniProt P41161 1-510); conditions: protein: recombinant; tags: N-terminal GST; dsDNA, one strand shown
# Chain of ETV5 (P41161 whole entry): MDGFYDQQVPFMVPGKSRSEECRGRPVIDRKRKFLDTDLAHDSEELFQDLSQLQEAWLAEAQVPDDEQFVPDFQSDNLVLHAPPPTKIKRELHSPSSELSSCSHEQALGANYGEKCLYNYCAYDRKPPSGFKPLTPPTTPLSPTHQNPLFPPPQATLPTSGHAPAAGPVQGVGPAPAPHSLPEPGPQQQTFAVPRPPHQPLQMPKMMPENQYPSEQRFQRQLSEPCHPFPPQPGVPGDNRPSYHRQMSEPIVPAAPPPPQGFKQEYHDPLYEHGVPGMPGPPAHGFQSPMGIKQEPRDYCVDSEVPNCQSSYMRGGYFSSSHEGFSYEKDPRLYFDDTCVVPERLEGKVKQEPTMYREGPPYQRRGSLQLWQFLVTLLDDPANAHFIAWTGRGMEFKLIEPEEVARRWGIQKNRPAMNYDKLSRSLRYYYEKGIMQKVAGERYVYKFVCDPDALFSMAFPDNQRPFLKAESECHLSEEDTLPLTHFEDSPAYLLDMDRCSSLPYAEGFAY
# In short: as §1
# HSF1 = HSF1 (Homo sapiens, UniProt Q00613 1-529); conditions: protein: recombinant; tags: N-terminal GST; chain copies: 3; dsDNA, one strand shown
# Chain of HSF1 (Q00613 whole entry): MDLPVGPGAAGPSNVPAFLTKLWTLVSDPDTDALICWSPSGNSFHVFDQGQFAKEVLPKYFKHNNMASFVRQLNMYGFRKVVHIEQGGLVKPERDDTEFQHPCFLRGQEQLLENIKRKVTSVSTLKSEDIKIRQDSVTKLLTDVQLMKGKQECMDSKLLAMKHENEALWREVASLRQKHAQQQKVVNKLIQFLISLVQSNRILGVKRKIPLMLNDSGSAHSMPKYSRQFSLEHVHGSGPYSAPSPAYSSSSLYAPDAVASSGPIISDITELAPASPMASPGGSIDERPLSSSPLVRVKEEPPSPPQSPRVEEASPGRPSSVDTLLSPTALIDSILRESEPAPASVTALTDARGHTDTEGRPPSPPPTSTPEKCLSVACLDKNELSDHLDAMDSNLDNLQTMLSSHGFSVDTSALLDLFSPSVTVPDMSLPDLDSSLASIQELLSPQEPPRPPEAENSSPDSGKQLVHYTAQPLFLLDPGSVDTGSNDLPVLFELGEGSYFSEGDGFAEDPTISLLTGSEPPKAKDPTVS
# In short: as §1
# SPIC = molecular target: T8, SPIC (Homo sapiens, UniProt Q8N5J4 1-248); conditions: protein: recombinant; tags: N-terminal GST; dsDNA, one strand shown
# T8 sequence: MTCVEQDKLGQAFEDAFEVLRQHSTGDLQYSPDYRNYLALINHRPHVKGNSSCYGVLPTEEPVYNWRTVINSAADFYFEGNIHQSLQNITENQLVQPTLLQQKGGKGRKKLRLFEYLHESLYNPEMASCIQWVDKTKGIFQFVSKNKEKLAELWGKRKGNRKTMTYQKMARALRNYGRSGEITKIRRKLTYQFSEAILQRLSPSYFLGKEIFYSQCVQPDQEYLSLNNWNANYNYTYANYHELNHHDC
# In short: as §1
# ELF4 = ELF4 (Homo sapiens, UniProt Q99607 1-663); conditions: protein: recombinant; tags: N-terminal GST; dsDNA, one strand shown
# Chain of ELF4 (Q99607 whole entry): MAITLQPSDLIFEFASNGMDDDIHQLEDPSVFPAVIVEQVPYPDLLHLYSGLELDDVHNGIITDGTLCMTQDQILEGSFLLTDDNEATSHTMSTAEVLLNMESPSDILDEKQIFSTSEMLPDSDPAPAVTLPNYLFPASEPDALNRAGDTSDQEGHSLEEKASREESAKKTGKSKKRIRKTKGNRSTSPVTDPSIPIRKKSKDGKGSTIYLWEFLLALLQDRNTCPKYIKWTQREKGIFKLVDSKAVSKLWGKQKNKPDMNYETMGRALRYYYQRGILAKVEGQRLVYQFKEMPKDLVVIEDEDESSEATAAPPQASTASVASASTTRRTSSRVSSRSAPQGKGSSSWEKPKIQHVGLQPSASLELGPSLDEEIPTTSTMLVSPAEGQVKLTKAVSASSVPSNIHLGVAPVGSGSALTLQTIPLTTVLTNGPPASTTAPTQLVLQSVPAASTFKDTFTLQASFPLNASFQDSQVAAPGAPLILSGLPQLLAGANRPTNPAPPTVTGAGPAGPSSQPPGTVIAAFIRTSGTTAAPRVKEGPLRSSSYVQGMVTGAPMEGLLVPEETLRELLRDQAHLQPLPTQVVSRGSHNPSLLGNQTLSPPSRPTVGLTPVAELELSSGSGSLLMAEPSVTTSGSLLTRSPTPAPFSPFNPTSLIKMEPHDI
# In short: as §1
# ELK4 = molecular target: T9, ELK4 (Homo sapiens, UniProt P28324-2 1-405); conditions: protein: recombinant; tags: N-terminal GST; dsDNA, one strand shown
# T9 sequence: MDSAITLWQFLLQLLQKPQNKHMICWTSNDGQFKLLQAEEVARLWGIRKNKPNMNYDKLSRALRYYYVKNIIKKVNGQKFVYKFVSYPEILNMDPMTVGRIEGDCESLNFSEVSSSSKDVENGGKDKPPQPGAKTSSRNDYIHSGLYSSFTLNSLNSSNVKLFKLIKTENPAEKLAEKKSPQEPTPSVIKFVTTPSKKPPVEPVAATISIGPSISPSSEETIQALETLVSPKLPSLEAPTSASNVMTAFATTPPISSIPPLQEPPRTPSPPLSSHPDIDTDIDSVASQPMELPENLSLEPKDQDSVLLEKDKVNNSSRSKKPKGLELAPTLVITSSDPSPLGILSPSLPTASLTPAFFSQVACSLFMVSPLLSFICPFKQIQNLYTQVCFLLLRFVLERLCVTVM
# In short: as §1
# ETV2 = molecular target: T10, ETV2 (Homo sapiens, UniProt O00321 1-342); conditions: protein: recombinant; tags: N-terminal GST; dsDNA, one strand shown
# T10 sequence: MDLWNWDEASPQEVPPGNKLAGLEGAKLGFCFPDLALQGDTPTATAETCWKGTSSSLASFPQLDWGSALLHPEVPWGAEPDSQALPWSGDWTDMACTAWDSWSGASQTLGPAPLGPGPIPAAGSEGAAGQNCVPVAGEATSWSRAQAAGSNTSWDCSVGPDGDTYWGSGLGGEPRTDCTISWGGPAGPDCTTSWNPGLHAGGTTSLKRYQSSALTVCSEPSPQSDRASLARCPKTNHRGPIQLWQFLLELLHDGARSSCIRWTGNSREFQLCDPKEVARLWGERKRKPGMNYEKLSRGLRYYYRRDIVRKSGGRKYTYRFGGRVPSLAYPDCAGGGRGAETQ
# In short: as §1
# ELF3 = molecular target: T11, ELF3 (Homo sapiens, UniProt P78545 1-371); conditions: protein: recombinant; tags: N-terminal GST; dsDNA, one strand shown
# T11 sequence: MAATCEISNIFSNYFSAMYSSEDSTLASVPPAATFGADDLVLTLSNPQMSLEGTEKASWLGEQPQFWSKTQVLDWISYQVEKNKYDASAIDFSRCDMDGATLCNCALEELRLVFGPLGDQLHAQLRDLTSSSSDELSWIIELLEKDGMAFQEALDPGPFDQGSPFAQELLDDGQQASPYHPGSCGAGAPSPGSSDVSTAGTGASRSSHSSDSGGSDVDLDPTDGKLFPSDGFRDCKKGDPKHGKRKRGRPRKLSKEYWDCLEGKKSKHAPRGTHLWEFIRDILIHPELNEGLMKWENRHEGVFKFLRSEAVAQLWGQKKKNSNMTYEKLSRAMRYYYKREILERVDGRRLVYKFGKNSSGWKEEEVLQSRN
# In short: as §1
# CRX = CRX (Homo sapiens, UniProt O43186 1-299); conditions: protein: recombinant; tags: N-terminal GST; dsDNA, one strand shown
# Chain of CRX (O43186 whole entry): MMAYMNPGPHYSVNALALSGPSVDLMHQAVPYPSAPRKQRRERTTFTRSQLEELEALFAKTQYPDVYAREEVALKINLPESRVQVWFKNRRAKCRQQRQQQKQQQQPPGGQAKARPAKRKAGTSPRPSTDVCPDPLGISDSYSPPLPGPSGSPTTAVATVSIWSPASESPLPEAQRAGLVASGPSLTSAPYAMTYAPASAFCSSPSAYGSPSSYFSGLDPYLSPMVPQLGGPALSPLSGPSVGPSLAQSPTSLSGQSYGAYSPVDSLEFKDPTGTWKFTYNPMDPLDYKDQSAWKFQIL
# In short: as §1
# ETV1 = ETV1 (Homo sapiens, UniProt P50549 1-477); conditions: protein: recombinant; tags: N-terminal GST; dsDNA, one strand shown
# Chain of ETV1 (P50549 whole entry): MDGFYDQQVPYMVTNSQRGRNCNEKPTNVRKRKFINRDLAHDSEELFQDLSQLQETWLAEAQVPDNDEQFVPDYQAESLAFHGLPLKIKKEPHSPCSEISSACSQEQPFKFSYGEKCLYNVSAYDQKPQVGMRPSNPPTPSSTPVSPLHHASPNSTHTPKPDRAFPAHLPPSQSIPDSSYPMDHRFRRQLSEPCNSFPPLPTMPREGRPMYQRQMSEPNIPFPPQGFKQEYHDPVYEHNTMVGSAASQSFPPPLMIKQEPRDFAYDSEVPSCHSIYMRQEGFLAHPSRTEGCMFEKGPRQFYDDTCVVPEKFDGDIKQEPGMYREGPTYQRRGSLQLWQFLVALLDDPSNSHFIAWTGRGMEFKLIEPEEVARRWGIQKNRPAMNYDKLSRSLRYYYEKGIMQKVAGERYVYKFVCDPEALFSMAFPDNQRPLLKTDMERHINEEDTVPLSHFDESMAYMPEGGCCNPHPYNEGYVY
# In short: as §1
sequence,measurement,setting,value
ACCGAC,binding signal,FLI1,"1.41 fold enrichment (6-mer frequency, TF over GST control)"
same,binding signal,ELK1,"1.29 fold enrichment (6-mer frequency, TF over GST control)"
same,binding signal,GABPA,"1.29 fold enrichment (6-mer frequency, TF over GST control)"
same,binding signal,ERG,"1.29 fold enrichment (6-mer frequency, TF over GST control)"
same,binding signal,ELF1,"1.3 fold enrichment (6-mer frequency, TF over GST control)"
same,binding signal,EHF,"1.23 fold enrichment (6-mer frequency, TF over GST control)"
same,binding signal,SPI1,"1.4 fold enrichment (6-mer frequency, TF over GST control)"
same,binding signal,SPIB,"1.34 fold enrichment (6-mer frequency, TF over GST control)"
same,binding signal,ELK3,"1.35 fold enrichment (6-mer frequency, TF over GST control)"
same,binding signal,FEV,"1.36 fold enrichment (6-mer frequency, TF over GST control)"
same,binding signal,ETV5,"1.31 fold enrichment (6-mer frequency, TF over GST control)"
same,binding signal,HSF1,"1.05 fold enrichment (6-mer frequency, TF over GST control)"
same,binding signal,SPIC,"1.37 fold enrichment (6-mer frequency, TF over GST control)"
same,binding signal,ELF4,"1.31 fold enrichment (6-mer frequency, TF over GST control)"
same,binding signal,ELK4,"1.24 fold enrichment (6-mer frequency, TF over GST control)"
same,binding signal,ETV2,"1.36 fold enrichment (6-mer frequency, TF over GST control)"
same,binding signal,ELF3,"1.17 fold enrichment (6-mer frequency, TF over GST control)"
same,binding signal,CRX,"1.05 fold enrichment (6-mer frequency, TF over GST control)"
same,binding signal,ETV1,"1.37 fold enrichment (6-mer frequency, TF over GST control)"

# Source: paper PMC7862700, “An all-to-all approach to the identification of sequence-specific readers for epigenetic DNA modifications on cytosine”
